# Values joined by “and” are separate entries in the source; they are usually repeats but may differ in a detail not shown here. Equal values may be shown once. The campaign covered roughly 1,300 compounds. About 1,000 (77%) were called active. Another 7% or so got no clear call; they are omitted. The call rests on the fitted dose curve; in most records, active means well fitted inhibition curve with a large enough effect; inconclusive means small, poorly fitted or top-dose-only effect; inactive means no such curve, though single readings can be large or run the other way. So high a share suggests a set chosen from earlier hits. This is one part of the list.
# Assay: qHTS of small molecules that selectively kill Giardia lamblia: Hit Validation.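 Further: viability measured as ATP content by luminescence so killing lowers signal; nearly all actives have a fitted effect of over 65% in size.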
# Conditions: Giardia lamblia trophozoite viability, dose-response; series mostly up to 38.3 µM
# Summary of the method: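 Trophozoite viability was measured as ATP-dependent luminescence, read 15-30 min after reagent addition. Before that, parasites at 100 cells/well were exposed to compounds for 48 h, anaerobically, at 37 deg C.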
# Potency means the concentration at half of the fitted maximal effect.
row,SMILES,Potency
1,FC(F)(F)c1ccc2c(c1)N1CCCC1CN2 (configuration not stated),1.45 µM (active)
2,O=c1c([N+](=O)[O-])cccn1Cc1ccccc1Cl,4.1 µM (active)
3,O=C(N/N=C\c1ccc([N+](=O)[O-])s1)c1cncc(Br)c1,2.9 µM (active)
4,O=C(Nc1ncc([N+](=O)[O-])s1)C1COc2ccccc2O1 (configuration not stated),0.29 µM (active)
5,CN(C)S(=O)(=O)c1cccc(C(=O)NCCNC(=O)c2cccc(S(=O)(=O)N(C)C)c2)c1,inactive
6,Cc1ccc(N=c2c([N+](=O)[O-])nn(-c3ccccc3)n2O)c(C)c1,1.03 µM (active)
7,Cc1cc(N/N=C/c2ccc([N+](=O)[O-])o2)nc2ccccc12,1.83 µM (active)
8,Cc1csc(NC(=O)c2cn3ccccc3n2)n1,1.63 µM (active)
9,CC1CCc2c(sc(NC(=O)CCCn3cnc([N+](=O)[O-])n3)c2C(N)=O)C1 (configuration not stated),4.6 µM (active)
10,COc1ccc(-n2nc([N+](=O)[O-])c(=NCCC3=CCCCC3)n2O)cc1,4.1 µM (active)
11,Cc1cc(C)cc(N=c2c([N+](=O)[O-])nn(-c3ccc4c(c3)OCCO4)n2O)c1,0.729 µM (active)
12,O=C(c1cc(Cl)ccc1Cl)N1CCN(Cc2ccccc2)CC1,inactive
13,O=C(c1ccc([N+](=O)[O-])o1)N1CCN(c2nc3ccc(F)cc3s2)CC1,1.83 µM (active)
14,Cc1ncc([N+](=O)[O-])n1CCOC(=O)Nc1ccc(Cl)c(Cl)c1,0.23 µM (active)
15,CCNc1ccc(N=Nc2c(C)n(C)n(-c3ccccc3)c2=O)cc1,0.729 µM (active)
16,Cc1ccccc1NC(NC(=O)OCCn1c([N+](=O)[O-])cnc1C)C(Cl)(Cl)Cl (configuration not stated),0.729 µM (active)
17,CCC(C)Nc1ccc(NC(C)CC)cc1 (configuration not stated),0.183 µM (active)
18,COc1ccc(CCNC(=O)CSc2ccsc2[N+](=O)[O-])cc1OC,0.516 µM (active)
19,O=[n+]1c2c(n([O-])c3cc(Cl)ccc31)CCCC2,4.6 µM (active)
20,O=C(/C=C/c1cccc([N+](=O)[O-])c1)c1ccco1,7.29 µM (active)
21,COc1ccc(C(=O)c2c3ccc([N+](=O)[O-])cc3[n+]([O-])n2CCCC(N)=O)cc1,4.1 µM (active)

row,SMILES,Potency
1,COc1ccc(S(=O)(=O)N2CCOCC2)cc1NC(=O)COc1cccnc1[N+](=O)[O-],5.79 µM (active)
2,NC(=O)CCCn1c(C(=O)c2ccc(Cl)cc2)c2ccc([N+](=O)[O-])cc2[n+]1[O-],1.16 µM (active)
3,O=C(c1ccc([N+](=O)[O-])o1)N1CCN(Cc2ccccc2)CC1,6.5 µM (active)
4,O=[N+]([O-])c1ccc(/C=N/Nc2nc(N3CCCC3)nc(N3CCCC3)n2)o1,2.05 µM (active)
5,CCN(CC)CCCC(C)Nc1c2ccc(Cl)cc2nc2ccc(OC)cc12 (configuration not stated),0.13 µM (active)
6,N=C1C(c2ccccc2)=C(O)CN1c1cccc(S(=O)(=O)N2CCOCC2)c1,inactive
7,CCC(C(=O)OC)n1c(-c2ccccc2)nc2ccccc2c1=O (configuration not stated),inactive
8,Cc1nc2c(nc1C)C(=O)c1ccccc1C2=O,3.26 µM (active)
9,O=C(Nc1nc(-c2cccs2)cs1)c1ccc([N+](=O)[O-])o1,0.65 µM (active)
10,O=[N+]([O-])c1nn(-c2ccccc2)n(O)c1=NC1CCN(Cc2ccccc2)CC1,0.365 µM (active)
11,Cc1ccc(S(=O)(=O)/N=C(/Sc2ccccc2C(=O)O)c2ccccc2)cc1,inactive
12,CC1CCCN(C(=O)c2ccc([N+](=O)[O-])o2)C1 (configuration not stated),5.16 µM (active)
13,O=C(NCc1ccc(Cl)cc1)C1CCC(CNS(=O)(=O)c2ccccc2)CC1 (configuration not stated),inactive
14,O=C(Nc1ccccc1N1CCOCC1)c1ccc([N+](=O)[O-])s1,2.05 µM (active)
15,Cc1cc(N2CCN(C)CC2)nc2ccc(NC(=S)N3CCN(c4ccc(Cl)cc4)CC3)cc12,1.16 µM (active)
16,COCc1nnc(NC(=O)c2ccc(Cl)cc2[N+](=O)[O-])s1,2.59 µM (active)
17,COC(=O)c1ccc(Nc2ccc3nonc3c2[N+](=O)[O-])cc1,2.05 µM (active)
18,CSCCC(NC(=O)OC(C)(C)C)C(=O)Oc1ccc2c(=O)c(-c3ccc4c(c3)OCCO4)coc2c1 (configuration not stated),1.03 µM (active)
19,O=S(=O)(c1ccccc1)N1CCN(S(=O)(=O)c2ccccc2)CC1,inactive
20,Cc1ccc(-n2c(C)cc(C(=O)COc3cccnc3[N+](=O)[O-])c2C)cc1,0.516 µM (active)
21,COc1ccccc1C(=O)C1CCCN(C(=O)c2ccco2)C1 (configuration not stated),inactive

row,SMILES,Potency
1,O=c1c([N+](=O)[O-])cccn1Cc1ccc(F)cc1Cl,2.31 µM (active)
2,Cn1c(/C(C#N)=C(\O)c2ccc([N+](=O)[O-])s2)nc2ccccc21,1.16 µM (active)
3,Cc1ccccc1C(=O)N1CCN(c2ccc(NC(=O)c3ccc([N+](=O)[O-])o3)cc2)CC1,0.818 µM (active)
4,NNC(=O)c1cccc(Cn2cc(Br)c([N+](=O)[O-])n2)c1,1.16 µM (active)
5,O=c1c2ccccc2nc(/C=C/c2ccc([N+](=O)[O-])o2)n1CCCO,0.579 µM (active)
6,O=C(Nc1cccc2ccccc12)c1ccc([N+](=O)[O-])o1,1.03 µM (active)
7,Cc1ccc(-c2cnc3cc(C)nn3c2)cc1,5.79 µM (active)
8,C=CCNc1ncnc2sc(SC)nc12,inactive
9,N/C(=N/OC(=O)c1ccccc1Cl)c1ncc([N+](=O)[O-])s1,1.63 µM (active)
10,O=C(Cc1ccc2c(c1)OCO2)NN=Cc1ccc([N+](=O)[O-])o1,0.918 µM (active)
11,O=C(NC12CC3CC(CC(C3)C1)C2)c1ccc([N+](=O)[O-])o1,1.03 µM (active)
12,Cc1ccc(/C=N/Nc2ccnc3cc(Cl)ccc23)c(C)c1,0.365 µM (active)
13,CC(NC(=O)c1ccc([N+](=O)[O-])o1)C1CC2CCC1C2 (configuration not stated),1.45 µM (active)
14,O=C(Nc1ccc2[nH]ncc2c1)c1ccccc1Cl,5.79 µM (active)
15,O=C(Nc1nccs1)c1cc([N+](=O)[O-])ccc1Cl,2.59 µM (active)
16,COC(=O)Nc1nc2ccc(C(=O)c3cccs3)cc2[nH]1,0.23 µM (active)
17,Cc1nc2c(ccc3nc(NC(=O)c4ccc5c(c4)OCCO5)sc32)s1,3.26 µM (active) and 3.65 µM (active)
18,COC(=O)c1ccc(Cn2cc(C(F)(F)F)cc([N+](=O)[O-])c2=O)cc1,4.1 µM (active)
19,O=C(CN1CCN(c2ccccc2)CC1)Nc1scc2c1c(=O)oc1ccccc12,inactive
20,O=C(CCCn1cnc([N+](=O)[O-])n1)Nc1ccc(F)c(Cl)c1,3.65 µM (active)

# Source: PubChem BioAssay AID588397 (National Center for Advancing Translational Sciences (NCATS), 2011)
